Here are results for 11 compounds from PubChem BioAssay (NCATS).

Where “and” joins values, the source holds several entries; their conditions need not be identical. Equal values may be shown once. Results filed as inconclusive are left out. Calls of active or inactive are those of the source. Calls follow the shape of the dose curve; as a rule, active = well fitted curve in the direction sought with a large enough effect; inconclusive = small, poorly fitted or top-dose-only effect, or another doubt; inactive = no such curve, though single readings can be large; an effect the other way counts as inactive or inconclusive.

Assay [1] addresses Cytochrome P450 3A7 (Homo sapiens) (UniProt P24462). Briefly: Cytochrome P450 family 3 subfamily A member 7 (CYP3A7) small molecule antagonists: luciferase biochemical qHTS assay (AID 1963596). Also: nearly all actives have a fitted effect of over 40% in size. As to conditions: P450-Glo CYP3A7 enzyme luminescence, 1 h; series mostly up to 57.4 µM. The procedure, abridged:
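Luminescence read-out (relative luminescence units) after 20 min with detection reagent, which stops the reaction. Enzyme, proluciferin substrate and compound preincubated 10 min, RT; NADPH regeneration system then started 1 h reaction. Ketoconazole as positive control.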
(In qHTS, concentration-response curves come from the screen itself.)

Assay [2] can be described thus: Viability qHTS for spleen associated tyrosine kinase inhibitor (SYKi) naive MV4-11 cells (AID 1963823). Also: nearly all actives have a fitted effect of over 40% in size. Also: potency is read from the fitted curve at half-maximal effect. The note with it: MV4-11 AML viability, CellTiter-Glo luminescence, 72 h; series mostly up to 45 µM. The procedure, abridged: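 CellTiter-Glo luminescence, 10 min room-temperature incubation, gave viability. Cells: naive MV4-11 (500/well), treated 72 hr at 37 C, 5% CO2.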

A short description of assay [3]: Viability qHTS for spleen associated tyrosine kinase inhibitor (SYKi) drug resistant MV4-11 cells (AID 1963824). Also: nearly all actives have a fitted effect of over 35% in size. Also: potency is read from the fitted curve at half-maximal effect. The note with it: SYKi-resistant MV4-11 viability, CellTiter-Glo, 72 h; series mostly up to 45 µM. In a few lines: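 SYK inhibitor-resistant MV4-11 AML cells, 500 per well, added to predispensed compounds and incubated 72 hr at 37 C, 5% CO2. Viability measured by CellTiter-Glo luminescence after 10 min at room temperature.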

Assay [4] can be described thus: Cellular viability qHTS for adrenocortical cancer (ACC) cell line NCI-H295R (AID 1963990). Also: nearly all actives have a fitted effect of over 60% in size. Also: potency is read from the fitted curve at half-maximal effect. As to conditions: CellTiter-Glo ATP luminescence, 48 h; series mostly up to 46.1 µM. The procedure, abridged:
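Readout: CellTiter-Glo luminescence, 20 min RT. Exposure: 48 h, 37C/5% CO2. Cells: NCI-H295R, ITS-DMEM serum-free. Range: up to 46 uM. Analysis: 4PL fit, IC50 plus efficacy.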

Cytochrome P450 3A7 (Homo sapiens), sequence (P24462 whole entry, looked up): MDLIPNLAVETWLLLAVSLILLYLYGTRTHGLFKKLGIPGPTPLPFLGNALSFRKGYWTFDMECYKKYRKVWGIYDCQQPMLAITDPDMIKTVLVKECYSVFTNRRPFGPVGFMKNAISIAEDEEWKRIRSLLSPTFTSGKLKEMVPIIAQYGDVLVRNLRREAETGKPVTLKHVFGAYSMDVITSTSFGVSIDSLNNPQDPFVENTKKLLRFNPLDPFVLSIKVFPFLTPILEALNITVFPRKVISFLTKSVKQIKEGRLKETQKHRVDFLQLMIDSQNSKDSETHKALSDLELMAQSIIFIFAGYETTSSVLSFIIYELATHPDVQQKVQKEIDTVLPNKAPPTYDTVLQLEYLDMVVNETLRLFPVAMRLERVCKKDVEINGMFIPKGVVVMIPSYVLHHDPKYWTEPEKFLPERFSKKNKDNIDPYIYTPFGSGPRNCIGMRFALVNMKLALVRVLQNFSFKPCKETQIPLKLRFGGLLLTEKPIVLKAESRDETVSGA

As to `OC[C@H]1O[C@@H](n2cnc3c2NC=NC[C@H]3O)C[C@@H]1O`, the Potency result in assay [1], in assay [2], in assay [3] and in assay [4] was “inactive” in each case.

As for `NC(=O)NS(=O)(=O)c1ccc(N)cc1`, the Potency result in assay [1], in assay [2], in assay [3] and in assay [4] was “inactive” each time.

Take `C[N+](C)(C)CC(O)CC(=O)[O-]` (centres undefined): the Potency entry in assay [1], in assay [2], in assay [3] and in assay [4] was “inactive” each time.

For `C[C@@H](O)[C@H]1C(=O)N2C(C(=O)O)=C(S[C@@H]3CN[C@H](C(=O)N(C)C)C3)[C@H](C)[C@H]12`, the Potency entry in assay [1], in assay [2], in assay [3] and in assay [4] was “inactive” in each case.

`CCN1CCC[C@H]1CNC(=O)c1cc(S(N)(=O)=O)ccc1OC`: the Potency entry in assay [1], in assay [2], in assay [3] and in assay [4] was “inactive” each time.

On to `CC1(C)[C@@H](OC(=O)CCC(=O)O)CC[C@]2(C)[C@H]3C(=O)C=C4[C@@H]5C[C@@](C)(C(=O)O)CC[C@]5(C)CC[C@@]4(C)[C@]3(C)CC[C@@H]12`, for which the Potency entry in assay [1], in assay [2], in assay [3] and in assay [4] was “inactive” throughout.

As to `Cc1[nH]c(C)c(Cl)c(=O)c1Cl`, the Potency result in assay [1], in assay [2], in assay [3] and in assay [4] was “inactive” each time.

In the case of `C[N+]1(C)CCCC(OC(=O)C(O)(c2ccccc2)c2ccccc2)C1` (centres undefined), the Potency entry in assay [1], in assay [2], in assay [3] and in assay [4] was “inactive” each time.

Turning to `COc1cc(NS(=O)(=O)c2ccc(N)cc2)ncn1`, the Potency result in assay [1], in assay [2], in assay [3] and in assay [4] was “inactive” in each case.

For `Cc1nc(NC(=O)N2CCC[C@H]2C(N)=O)sc1-c1ccnc(C(C)(C)C(F)(F)F)c1`, in assay [1], the Potency entry is “inactive”. Besides, the Potency is 13 µM (active) in assay [2]; 11.6 µM (active) and 16.6 µM (active) in assay [3]; 11.2 µM (active) in assay [4].

`CCCn1cnc2c1c(=O)n(CCCCC(C)=O)c(=O)n2C`: the Potency result in assay [1], in assay [2], in assay [3] and in assay [4] was “inactive” each time.
